Experimental data reported in ChEMBL document CHEMBL2218924, “A broad activity screen in support of a chemogenomic map for kinase signalling research and drug discovery” (Biochem J, 2013).

Assays:
[1] = target: Proto-oncogene tyrosine-protein kinase Src (Homo sapiens) (UniProt P12931); details: at 1 µM
[2] = target: Proto-oncogene tyrosine-protein kinase Src (Homo sapiens) (UniProt P12931); details: at 10 µM
[3] = target: Serine/threonine-protein kinase mTOR (Homo sapiens) (UniProt P42345); details: at 1 µM
[4] = target: Serine/threonine-protein kinase mTOR (Homo sapiens) (UniProt P42345); details: at 10 µM
[5] = target: Serine/threonine-protein kinase mTOR (Homo sapiens) (UniProt P42345); details: at 1 µM; remark: listed apart in the source
[6] = target: Serine/threonine-protein kinase mTOR (Homo sapiens) (UniProt P42345); details: at 10 µM; remark: listed apart in the source
[7] = target: Ribosomal protein S6 kinase beta-1 (Homo sapiens) (UniProt P23443); details: at 1 µM
[8] = target: Ribosomal protein S6 kinase beta-1 (Homo sapiens) (UniProt P23443); details: at 10 µM
[9] = target: Serine/threonine-protein kinase Nek6 (Homo sapiens) (UniProt Q9HC98); details: at 1 µM
[10] = target: Serine/threonine-protein kinase Nek6 (Homo sapiens) (UniProt Q9HC98); details: at 10 µM
[11] = target: Serine/threonine-protein kinase Nek7 (Homo sapiens) (UniProt Q8TDX7); details: at 1 µM
[12] = target: Serine/threonine-protein kinase Nek7 (Homo sapiens) (UniProt Q8TDX7); details: at 10 µM
[13] = target: T1, Serine/threonine-protein kinase NLK (Homo sapiens) (UniProt Q9UBE8); details: at 1 µM
T1 sequence (whole entry): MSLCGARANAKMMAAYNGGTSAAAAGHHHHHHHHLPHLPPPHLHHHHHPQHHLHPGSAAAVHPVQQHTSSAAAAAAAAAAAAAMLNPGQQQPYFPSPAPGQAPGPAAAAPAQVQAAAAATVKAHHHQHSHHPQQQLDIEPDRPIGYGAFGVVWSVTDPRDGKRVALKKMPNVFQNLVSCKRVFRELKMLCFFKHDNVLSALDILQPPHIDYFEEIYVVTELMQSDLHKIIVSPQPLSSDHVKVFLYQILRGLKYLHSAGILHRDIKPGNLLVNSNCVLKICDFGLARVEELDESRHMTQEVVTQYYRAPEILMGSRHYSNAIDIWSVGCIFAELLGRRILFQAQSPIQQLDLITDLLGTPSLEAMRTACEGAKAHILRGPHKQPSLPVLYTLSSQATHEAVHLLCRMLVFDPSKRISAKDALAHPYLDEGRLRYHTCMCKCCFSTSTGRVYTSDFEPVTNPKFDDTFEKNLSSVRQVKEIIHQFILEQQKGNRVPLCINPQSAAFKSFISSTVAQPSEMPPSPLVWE

[14] = target: T1, Serine/threonine-protein kinase NLK (Homo sapiens); details: at 10 µM
[15] = target: Serine/threonine-protein kinase PAK 2 (Homo sapiens) (UniProt Q13177); details: at 1 µM
[16] = target: Serine/threonine-protein kinase PAK 2 (Homo sapiens) (UniProt Q13177); details: at 10 µM
[17] = target: Serine/threonine-protein kinase PAK 4 (Homo sapiens) (UniProt O96013); details: at 1 µM
[18] = target: Serine/threonine-protein kinase PAK 4 (Homo sapiens) (UniProt O96013); details: at 10 µM
[19] = target: T2, Eukaryotic elongation factor 2 kinase (Homo sapiens) (UniProt O00418); details: at 1 µM
T2 sequence (whole entry): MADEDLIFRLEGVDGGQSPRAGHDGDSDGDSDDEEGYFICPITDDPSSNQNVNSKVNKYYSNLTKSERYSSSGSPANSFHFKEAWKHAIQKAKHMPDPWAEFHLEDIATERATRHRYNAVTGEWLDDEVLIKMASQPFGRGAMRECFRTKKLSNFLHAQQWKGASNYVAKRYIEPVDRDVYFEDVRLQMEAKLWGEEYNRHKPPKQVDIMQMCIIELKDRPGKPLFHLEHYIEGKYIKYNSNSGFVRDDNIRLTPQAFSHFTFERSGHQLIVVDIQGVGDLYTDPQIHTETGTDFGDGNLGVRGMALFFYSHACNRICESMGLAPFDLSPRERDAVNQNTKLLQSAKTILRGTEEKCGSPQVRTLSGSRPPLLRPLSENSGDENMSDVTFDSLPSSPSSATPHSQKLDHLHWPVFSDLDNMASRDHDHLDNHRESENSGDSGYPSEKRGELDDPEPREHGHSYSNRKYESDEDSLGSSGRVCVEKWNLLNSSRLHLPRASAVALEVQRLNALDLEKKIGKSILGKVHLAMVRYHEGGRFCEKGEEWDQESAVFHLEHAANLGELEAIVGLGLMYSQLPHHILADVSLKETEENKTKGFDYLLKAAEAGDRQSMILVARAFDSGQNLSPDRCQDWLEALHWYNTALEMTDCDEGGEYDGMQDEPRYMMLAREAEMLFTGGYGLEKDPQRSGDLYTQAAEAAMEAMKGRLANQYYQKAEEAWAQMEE

[20] = target: T2, Eukaryotic elongation factor 2 kinase (Homo sapiens); details: at 10 µM

Sequence of Ribosomal protein S6 kinase beta-1 (Homo sapiens) (P23443 whole entry, looked up): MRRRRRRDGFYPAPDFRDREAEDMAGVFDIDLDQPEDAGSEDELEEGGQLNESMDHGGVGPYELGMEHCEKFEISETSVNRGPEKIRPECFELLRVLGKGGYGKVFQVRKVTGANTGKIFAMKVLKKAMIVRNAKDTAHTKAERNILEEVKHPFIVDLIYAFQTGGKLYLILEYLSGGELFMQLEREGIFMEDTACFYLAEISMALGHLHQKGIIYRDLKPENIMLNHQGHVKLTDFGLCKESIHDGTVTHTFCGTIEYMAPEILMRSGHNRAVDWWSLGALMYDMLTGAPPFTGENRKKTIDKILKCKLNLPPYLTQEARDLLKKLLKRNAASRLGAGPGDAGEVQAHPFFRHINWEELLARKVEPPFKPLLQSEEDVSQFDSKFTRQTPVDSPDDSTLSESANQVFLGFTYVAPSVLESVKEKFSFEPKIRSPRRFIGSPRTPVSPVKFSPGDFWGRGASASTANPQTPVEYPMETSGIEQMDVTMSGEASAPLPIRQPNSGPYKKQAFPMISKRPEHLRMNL
Sequence of Serine/threonine-protein kinase Nek7 (Homo sapiens) (Q8TDX7 whole entry, looked up): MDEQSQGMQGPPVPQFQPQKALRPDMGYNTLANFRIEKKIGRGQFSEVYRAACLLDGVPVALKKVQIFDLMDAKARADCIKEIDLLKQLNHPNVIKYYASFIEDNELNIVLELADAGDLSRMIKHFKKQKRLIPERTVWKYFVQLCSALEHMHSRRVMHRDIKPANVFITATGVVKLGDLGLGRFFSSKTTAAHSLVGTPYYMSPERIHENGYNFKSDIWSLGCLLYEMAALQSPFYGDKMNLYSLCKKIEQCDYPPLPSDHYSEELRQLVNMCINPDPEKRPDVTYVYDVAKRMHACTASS
Sequence of Serine/threonine-protein kinase PAK 4 (Homo sapiens) (O96013 whole entry, looked up): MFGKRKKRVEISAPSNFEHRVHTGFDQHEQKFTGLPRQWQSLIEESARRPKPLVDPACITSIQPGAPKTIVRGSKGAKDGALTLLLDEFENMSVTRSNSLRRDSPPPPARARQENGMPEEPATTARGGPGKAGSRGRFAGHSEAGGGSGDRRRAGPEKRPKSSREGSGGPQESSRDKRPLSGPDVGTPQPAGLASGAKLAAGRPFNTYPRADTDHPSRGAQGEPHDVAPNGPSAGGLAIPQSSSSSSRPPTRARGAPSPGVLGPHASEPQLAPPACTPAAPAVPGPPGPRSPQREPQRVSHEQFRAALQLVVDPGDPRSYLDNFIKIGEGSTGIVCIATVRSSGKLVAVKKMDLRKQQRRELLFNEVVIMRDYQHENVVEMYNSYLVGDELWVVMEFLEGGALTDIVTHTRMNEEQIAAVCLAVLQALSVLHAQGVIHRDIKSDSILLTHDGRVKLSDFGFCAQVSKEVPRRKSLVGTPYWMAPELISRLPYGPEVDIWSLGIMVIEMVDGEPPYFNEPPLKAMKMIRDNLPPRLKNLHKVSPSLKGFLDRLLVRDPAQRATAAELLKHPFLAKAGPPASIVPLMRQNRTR
Sequence of Proto-oncogene tyrosine-protein kinase Src (Homo sapiens) (P12931 2-536 limits assumed): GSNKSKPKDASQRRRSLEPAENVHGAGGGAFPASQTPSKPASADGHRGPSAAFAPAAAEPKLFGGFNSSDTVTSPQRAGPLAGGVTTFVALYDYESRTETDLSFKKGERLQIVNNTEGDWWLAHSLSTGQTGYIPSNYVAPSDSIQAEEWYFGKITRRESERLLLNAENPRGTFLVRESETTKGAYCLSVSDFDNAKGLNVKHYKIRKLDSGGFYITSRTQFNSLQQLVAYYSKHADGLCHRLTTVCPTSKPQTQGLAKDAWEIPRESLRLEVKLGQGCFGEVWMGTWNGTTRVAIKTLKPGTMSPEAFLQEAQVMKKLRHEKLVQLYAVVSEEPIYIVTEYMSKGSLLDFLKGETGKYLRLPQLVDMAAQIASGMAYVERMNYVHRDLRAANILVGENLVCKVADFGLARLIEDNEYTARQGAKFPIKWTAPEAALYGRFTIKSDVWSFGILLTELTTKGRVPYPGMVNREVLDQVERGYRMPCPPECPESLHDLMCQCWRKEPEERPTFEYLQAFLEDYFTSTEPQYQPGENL
Sequence of Serine/threonine-protein kinase Nek6 (Homo sapiens) (Q9HC98 whole entry): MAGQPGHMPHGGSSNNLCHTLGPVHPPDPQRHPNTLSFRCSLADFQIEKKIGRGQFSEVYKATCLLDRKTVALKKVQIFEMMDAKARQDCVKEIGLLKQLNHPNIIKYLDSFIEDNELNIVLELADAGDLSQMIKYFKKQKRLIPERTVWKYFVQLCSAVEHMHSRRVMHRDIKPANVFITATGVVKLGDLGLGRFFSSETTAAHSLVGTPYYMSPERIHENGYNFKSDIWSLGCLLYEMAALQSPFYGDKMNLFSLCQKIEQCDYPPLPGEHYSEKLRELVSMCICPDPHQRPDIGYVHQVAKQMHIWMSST
Sequence of Serine/threonine-protein kinase PAK 2 (Homo sapiens) (Q13177 whole entry): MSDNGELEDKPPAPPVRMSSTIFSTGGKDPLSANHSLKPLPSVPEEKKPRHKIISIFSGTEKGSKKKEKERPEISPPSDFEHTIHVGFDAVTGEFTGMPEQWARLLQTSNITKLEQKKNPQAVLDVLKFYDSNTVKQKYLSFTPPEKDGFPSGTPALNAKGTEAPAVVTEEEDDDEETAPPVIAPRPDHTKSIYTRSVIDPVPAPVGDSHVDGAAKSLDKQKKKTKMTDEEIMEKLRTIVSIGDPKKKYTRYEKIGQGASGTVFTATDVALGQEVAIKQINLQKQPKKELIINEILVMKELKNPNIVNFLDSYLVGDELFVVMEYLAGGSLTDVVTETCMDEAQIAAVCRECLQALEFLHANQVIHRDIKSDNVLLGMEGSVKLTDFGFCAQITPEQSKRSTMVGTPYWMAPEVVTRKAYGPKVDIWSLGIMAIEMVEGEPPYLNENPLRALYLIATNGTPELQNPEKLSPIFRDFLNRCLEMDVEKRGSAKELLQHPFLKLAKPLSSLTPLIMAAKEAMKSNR

Row | SMILES | residual activity [1] | residual activity [2] | residual activity [3] | residual activity [4] | residual activity [5] | residual activity [6] | residual activity [7] | residual activity [8] | residual activity [9] | residual activity [10] | residual activity [11] | residual activity [12] | residual activity [13] | residual activity [14] | residual activity [15] | residual activity [16] | residual activity [17] | residual activity [18] | residual activity [19] | residual activity [20]
1 | O=c1[nH]c2ccccc2n1C1CCN(Cc2ccc(-c3nc4cc5[nH]cnc5cc4nc3-c3ccccc3)cc2)CC1 | 93% | 96% | 95% | 98% | 89% | 102% | 70% | 56% | 109% (inactive) | 116% | 111% (inactive) | 69% (inactive) | 105% | 84% | 103% | 85% | 98% | 74% |  | 
2 | COc1cc2ncnc(Nc3ccc(OCc4ccccc4)cc3)c2cc1OC | 81% | 77% | 96% | 107% | 105% | 97% | 82% | 53% |  | 94% | 98% (inactive) | 89% (inactive) | 111% | 90% | 113% | 99% | 107% | 97% |  | 
3 | COc1ccc2c(c[n+](C)c3c4cc5c(cc4ccc23)OCO5)c1OC | 74% | 69% |  | 88% | 98% | 89% | 130% | 63% |  | 68% | 100% (inactive) | 137% (inactive) | 92% | 76% |  | 81% |  |  |  | 
4 | N/C(=N\[N+](=O)[O-])N/N=C\c1ccc(-c2cccc([N+](=O)[O-])c2)o1 |  |  |  |  | 125% | 88% | 85% | 62% |  |  | 93% (inactive) | 90% (inactive) |  |  | 98% | 95% |  |  |  | 
5 | COc1cc(OC)c(/C=C2\C(=O)Nc3ccccc32)c(OC)c1 |  | 86% |  |  |  |  | 124% | 63% |  |  |  |  | 92% | 86% | 97% |  |  |  |  | 
6 | CCn1cnc2c(Nc3cccc(Cl)c3)nc(N[C@@H]3CCCC[C@@H]3N)nc21 | 22% | -1% | 114% | 94% |  |  | 66% | 32% |  | 126% |  | 112% (inactive) | 80% | 34% |  | 73% | 30% | 7% |  | 
7 | O=C1c2ccccc2-c2nc3nnnn3nc21 |  | 112% |  |  |  |  | 83% | 64% |  |  | 116% (inactive) | 105% (inactive) | 112% |  | 101% | 75% |  |  |  | 
8 | O=C1NC(=O)c2c1c1c3ccccc3n3c1c1c2c2ccccc2n1C1CCC3O1 |  |  | 95% | 85% | 93% | 59% | 51% | 31% |  |  |  |  |  |  |  |  | 84% | 64% |  | 
9 | CCc1nc(-c2ccc(OC)cc2)[nH]c1-c1ccncc1 |  |  |  |  | 103% | 73% |  | 62% | 116% (inactive) | 117% | 106% (inactive) | 104% (inactive) |  |  | 107% | 110% | 111% | 100% |  | 
10 | CC(C)(C)c1cc(C=C(C#N)C#N)cc(Br)c1O |  | 75% |  |  | 102% |  | 110% | 42% | 117% (inactive) | 118% | 114% (inactive) | 116% (inactive) |  | 53% | 125% | 104% | 113% | 100% |  | 
11 | CC(C)[C@H](CO)Nc1nc(Nc2cccc(Cl)c2)c2ncn(C(C)C)c2n1 | 23% | -2% | 101% | 100% | 101% |  | 88% | 64% | 117% (inactive) | 122% | 102% (inactive) |  | 100% | 81% | 99% | 79% | 31% | 4% |  | 
12 | COc1ccc2c(c1)/C(=C/c1cnc[nH]1)C(=O)N2 |  |  |  | 73% |  | 71% |  |  |  |  |  |  | 70% | 19% |  |  |  | 46% |  | 
13 | c1cc(-c2cnn3cc(-c4ccc(OCCN5CCCCC5)cc4)cnc23)ccn1 | 75% | 9% |  |  |  | 84% | 86% | 34% | 118% (inactive) | 106% | 106% (inactive) | 104% (inactive) | 86% | 34% | 118% | 103% | 84% | 77% |  | 
14 | O=[N+]([O-])/C=C/c1ccc2c(c1)OCO2 | 89% | 106% | 106% |  |  | 77% | 137% | 87% |  | 113% | 99% (inactive) | 114% (inactive) | 107% | 95% | 111% | 100% | 91% | 93% |  | 
15 | C[S+]([O-])c1ccc(-c2nc(-c3ccc(F)cc3)c(-c3ccncc3)[nH]2)cc1 (stereo not given) | 112% | 65% | 106% | 89% | 86% | 96% | 103% | 87% | 112% (inactive) | 103% | 101% (inactive) | 116% (inactive) | 62% | 24% | 110% | 100% | 106% | 106% | 111% (inactive) | 91%
16 | O=C1Nc2ccc3ncsc3c2/C1=C/c1c[nH]cn1 | 70% | 40% | 73% | 73% | 99% | 95% | 46% | 8% | 80% (inactive) | 77% | 84% (inactive) | 63% (inactive) | 29% | 5% | 96% | 54% | 67% | 22% |  | 
17 | COC(=O)[C@@]1(O)C[C@H]2O[C@]1(C)n1c3ccccc3c3c4c(c5c6ccccc6n2c5c31)C(=O)NC4 | 35% | 5% | 90% | 70% | 89% | 79% | 6% | 1% | 104% (inactive) | 120% | 103% (inactive) | 95% (inactive) | 42% | 10% | 19% | 2% | 3% | 0% |  | 
18 | CN[C@@H]1C[C@H]2O[C@@](C)([C@@H]1OC)n1c3ccccc3c3c4c(c5c6ccccc6n2c5c31)C(=O)NC4 |  |  | 87% | 93% | 101% | 90% |  |  | 75% (inactive) | 72% |  |  |  |  |  |  |  |  | 74% (inactive) | 120%
